# Results filed as inconclusive are left out. Values without a mark were called inactive. Active and inactive are the calls of the source. Calls follow the shape of the dose curve; as a rule, active = well fitted cell-killing curve with a large enough effect; inconclusive = small, poorly fitted or top-dose-only effect, or effect the other way; inactive = no such curve, though single readings can be large or run the other way.
# Test: Quantitative High-Throughput drug screen in 47 multiple myeloma cell lines against the NCATS MIPE library collection: MM1S_ATCC cell viability assay (AID 1918980); also: nearly all actives have a fitted effect of over 45% in size
# Conditions: MM1S myeloma viability, CellTiter-Glo ATP luminescence, 48 h; series mostly up to 45.8 µM; viability (% of control): at the top concentration
# Excerpt: PI: Beverly A. Mock Ph.D.
# Laboratory of Cancer Biology and Genetics,
# Center for Cancer Research, National Cancer Institute,
# National Institute of Health, Bethesda, Maryland
# Drug resistance and disease progression are common in multiple myeloma (MM) patients, underscoring the need for new therapeutic combinations. […] We hypothesized that effective combinations would reduce MYC expression and enhance p16 activity. […] These preclinical data identify potentially useful drug combinations for evaluation in drug-resistant MM and reveal potential mechanisms of combined drug sensitivity.
# Described herein is the primary MIPE qHTS used to cherrypick compounds. Validated compounds were then further tested for potential synergistic activiy.
# [1] Peat TJ, Gaikwad SM, Dubois W, Gyabaah-Kessie N, Zhang S, Gorjifard S, Phyo Z, Andres M, Hughitt VK, Simpson RM, Miller MA, Girvin AT, Taylor A, Williams D, D'Antonio N, Zhang Y, Rajagopalan A, Flietner E, Wilson K, Zhang X, Shinn P, Klumpp-Thomas C, McKnight C, Itkin Z, Chen L, Kazandijian D, Zhang J, Michalowski AM, Simmons JK, Keats J, Thomas CJ, Mock BA. Drug combinations identified by high-throughput screening promote cell cycle transition and upregulate Smad pathways in myeloma. Cancer Lett. 2023 Aug 1;568:216284. doi: 10.1016/j.canlet.2023.216284. Epub 2023 Jun 24. PMID: 37356470; PMCID: PMC10408729.
# SEQUENCE No. (e.g., 1, 2, 3, etc.); […] (e.g., Cells, Incubation, Reagent, etc.); VALUE and DESCRIPTION.
# 1; Cells; 5 uL; white, solid bottom 1536-well Greiner assay plate.
# 2; Compounds; 23 nL; Kalypsis pin tool (Wako USA) equipped with a 1536-well pin head to transfer to the assay plates.
# 3; Incubation; 48 hours; 37C incubation.
# 4; Reagent;5uL; CellTiter Glo (Promega).
# 5; Detector; 425V; Luminescence; Viewlux PerkinElmer.
# NOTES (numbers refer to Sequence numbers above)
# 1. The cell-based screening methods employed in this study were like those previously published. Briefly, the corresponding myeloma cell lines were screened in 1,536-well plates with 500 cells, 5-uL per well for inhibition of cell viability (assessed by measuring ATP levels with CellTiterGlo).
# 2. NCATS MIPE 4.0 library of approved and investigational drugs were added using the Kalypsis pin tool. Wells treated with DMSO only for 100% viability and media only for 0% viability were used as controls.
# 3. The assay plates were covered and incubated for 48 hours in a 37C, 5% CO2 incubator with controlled humidity.
# 4. After 48 hours, CellTilter-GloTM luminescent substrate mix (Promega) reagent was added to the assay plate and plates we incubated for 5 min at room temperature.
# 5. Signal was measured as median relative luminescence units on a ViewLux (PerkinElmer) multiplate reader.
# [1] Heske CM, Davis MI, Baumgart JT, Wilson K, Gormally MV, Chen L, Zhang X, Ceribelli M, Duveau DY, Guha R, Ferrer M, Arnaldez FI, Ji J, Tran HL, Zhang Y, Mendoza A, Helman LJ, Thomas CJ. Matrix Screen Identifies Synergistic Combination of PARP Inhibitors and Nicotinamide Phosphoribosyltransferase (NAMPT) Inhibitors in Ewing Sarcoma. Clin Cancer Res. 2017 Dec 1;23(23):7301-7311. doi: 10.1158/1078-0432.CCR-17-1121. Epub 2017 Sep 12. PMID: 28899971; PMCID: PMC6636827.
# Potency is read from the fitted curve at half-maximal effect.
Compound,Potency,viability (% of control)
C[C@@H]1[C@@H](CC(C[C@H]2O[C@@H]3O[C@]4(C)CC[C@@H]5[C@H](C)CC[C@@H]([C@H]2C)[C@@]35OO4)C[S+](=O)([O-])c2ccc(COC(=O)N(C)C)cc2)O[C@@H]2O[C@]3(C)CC[C@H]4[C@H](C)CC[C@@H]1[C@@]24OO3 (some centres undefined),0.526 µM (active),–
CC(O)(CS(=O)(=O)c1ccc(F)cc1)C(=O)Nc1ccc(C#N)c(C(F)(F)F)c1 (centres undefined),0.132 µM (active),–
CN1CCN(C(=O)O[C@H]2c3nccnc3C(=O)N2c2ccc(Cl)cn2)CC1,–,109%
Cn1c(CCCC(=O)O)nc2cc(N(CCCl)CCCl)ccc21,23.5 µM (active),–
CNCC(O)c1ccc(O)cc1 (centres undefined),14.8 µM (active),–
Fc1ccc(C(OCCN2CCN(CCCc3ccccc3)CC2)c2ccc(F)cc2)cc1,18.7 µM (active),–
Cc1sc2c(c1C)C(c1ccc(Cl)cc1)=N[C@@H](CC(=O)OC(C)(C)C)c1nnc(C)n1-2,1.32 µM (active),–
C[C@@H]1O[C@@H](O[C@H]2C[C@@H](O)[C@]3(CO)[C@H]4[C@H](O)C[C@]5(C)[C@@H](C6=CC(=O)OC6)CC[C@]5(O)[C@@H]4CC[C@]3(O)C2)[C@H](O)[C@H](O)[C@H]1O,0.059 µM (active),–
NCC1(CC(=O)O)CCCCC1,–,122%
Cn1cc(C2=C(c3cn(C4CCN(Cc5ccccn5)CC4)c4ccccc34)C(=O)NC2=O)c2ccccc21,7.43 µM (active),–
CNC(=O)N1N=C(c2ccc(N)cc2)c2cc3c(cc2CC1C)OCO3 (centres undefined),16.6 µM (active),–
O=C(O)C(=O)c1cn(Cc2ccccc2)c2ccc(-c3ccc(OC(F)(F)F)cc3)cc12,23.5 µM (active),–
CC(C)CC(N(C)C)C1(c2ccc(Cl)cc2)CCC1 (centres undefined),5.26 µM (active),–
CN(C)CCc1ccc(O)cc1,–,124%
C#CCN(C)[C@H](C)Cc1ccccc1,–,111%
Cc1cc(SCc2sc(-c3ccc(C(F)(F)F)c(F)c3)nc2C)ccc1OCC(=O)O,9.35 µM (active),–
C[C@@H]1[C@@H](C(=O)C[C@H]2O[C@@H]3O[C@]4(C)CC[C@@H]5[C@H](C)CC[C@@H]([C@H]2C)[C@@]35OO4)O[C@@H]2O[C@]3(C)CC[C@H]4[C@H](C)CC[C@@H]1[C@@]24OO3,16.6 µM (active),–
COC[C@H]1OC(=O)c2coc3c2[C@@]1(C)C1=C(C3=O)C2CCC(=O)[C@@]2(C)C[C@H]1OC(C)=O (some centres undefined),14.8 µM (active),–
Cc1cccc(C)c1NC(=O)CN1CCCC1=O,0.235 µM (active),–
CNC(=O)c1ccc(N2C(=S)N(c3ccc(C#N)c(C(F)(F)F)c3)C(=O)C23CCC3)cc1F,1.05 µM (active),–
N[C@@H](Cc1ccc(N(CCCl)CCCl)cc1)C(=O)O,13.2 µM (active),–
C=C(C)[C@H]1Cc2c(ccc3c2O[C@@H]2COc4cc(OC)c(OC)cc4[C@@H]2C3=O)O1,1.32 µM (active),–
O=c1[nH]c2ccccc2n1CCCN1CCC(n2c(=O)[nH]c3cc(Cl)ccc32)CC1,0.0418 µM (active),–
O=C1CC[C@@]2(O)[C@H]3Cc4ccc(O)c5c4[C@@]2(CCN3CC2CC2)[C@H]1O5,–,121%

# Source: PubChem BioAssay (NCATS)
